The record followed here is PMC8384837, “Expanding the binding specificity for RNA recognition by a PUF domain”.

Assay in all cases: yeast three-hybrid, YBZ-1, SC-Leu-His + 0.5 mM 3-AT, 4 days
Conditions in all cases: tags: N-Gal4 AD-HA kept; label: inside an RPR1-promoter hybrid RNA with tandem MS2 sites; ssRNA

In one assay the target is PUM1 PUF domain R5-GRI (Homo sapiens, UniProt Q14671 828-1176, C1007G;Q1011I). In outline:
(§1)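 Repeat regions from input (SC-Leu) and selection (SC-Leu-His + 0.5 mM 3-AT) plates were PCR-amplified and Illumina-sequenced after four days of growth. The cells were strain YBZ-1 with a LexA–MS2 coat fusion and a HIS3 reporter, co-expressing Pumilio-1 PUF domain libraries and matching RNA elements from a centromeric plasmid. The interaction score is the log change in variant frequency from input to selection, taken in log2 with a pseudocount of 1 for absent variants.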

The target in a further assay is PUM1 PUF domain R1-SPR (Homo sapiens, UniProt Q14671 828-1176, R864P;Q867R). In outline:
as §1

The target of another assay is PUM1 PUF domain R1-RVT (Homo sapiens, UniProt Q14671 828-1176, S863R;R864V;Q867T). The method in brief:
as §1

In a further assay the target is PUM1 PUF domain R1-KNS (Homo sapiens, UniProt Q14671 828-1176, S863K;R864N;Q867S). In outline:
as §1

A further assay has as its target PUM1 PUF domain R1-GRK (Homo sapiens, UniProt Q14671 828-1176, S863G;Q867K). In outline: as §1
The next assay has as its target PUM1 PUF domain R4-GNC (Homo sapiens, UniProt Q14671 828-1176, N971G;H972N;Q975C). The method in brief: as §1
The target of another assay is PUM1 PUF domain R8-PWH (Homo sapiens, UniProt Q14671 828-1176, N1122P;Y1123W;Q1126H). In outline:
as §1

For another assay, the target named is PUM1 PUF domain R3-LFG (Homo sapiens, UniProt Q14671 828-1176, C935L;R936F;Q939G). In outline: as §1
The target of a further assay is PUM1 PUF domain R2-NWW (Homo sapiens, UniProt Q14671 828-1176, Y900W;Q903W). In outline:
as §1

In the next assay the target is PUM1 PUF domain R3-CRR (Homo sapiens, UniProt Q14671 828-1176, Q939R). In outline:
as §1

The next assay deals with PUM1 PUF domain R5-ERK (Homo sapiens, UniProt Q14671 828-1176, C1007E;Q1011K). The method in brief:
as §1

In the next assay the target is PUM1 PUF domain R3-GPF (Homo sapiens, UniProt Q14671 828-1176, C935G;R936P;Q939F). The method in brief: as §1
The target of a further assay is T1, PUM1 PUF domain R6-QRQ (Homo sapiens, UniProt Q14671 828-1176, N1043Q;Y1044R).
T1 sequence: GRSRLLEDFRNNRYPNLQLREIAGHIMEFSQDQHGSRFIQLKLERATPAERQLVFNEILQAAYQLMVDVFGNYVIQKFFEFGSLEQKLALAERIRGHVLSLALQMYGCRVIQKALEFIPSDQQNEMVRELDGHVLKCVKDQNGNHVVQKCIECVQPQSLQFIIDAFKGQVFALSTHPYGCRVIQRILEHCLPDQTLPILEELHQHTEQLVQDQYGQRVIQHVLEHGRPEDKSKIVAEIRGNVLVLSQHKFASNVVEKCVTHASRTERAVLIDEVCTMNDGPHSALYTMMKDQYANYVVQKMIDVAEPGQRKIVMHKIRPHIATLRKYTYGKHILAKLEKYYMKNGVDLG
The method in brief: as §1

The target of another assay is PUM1 PUF domain R3-LHG (Homo sapiens, UniProt Q14671 828-1176, C935L;R936H;Q939G). The method in brief:
as §1

The target of a further assay is PUM1 PUF domain R7-EHG (Homo sapiens, UniProt Q14671 828-1176, S1079E;N1080H;E1083G). The method in brief: as §1
Another assay has as its target PUM1 PUF domain R5-DKQ (Homo sapiens, UniProt Q14671 828-1176, C1007D;R1008K). The method in brief:
as §1

In a further assay the target is PUM1 PUF domain R5-FRC (Homo sapiens, UniProt Q14671 828-1176, C1007F;Q1011C). In outline: as §1
The next assay deals with PUM1 PUF domain R5-KQD (Homo sapiens, UniProt Q14671 828-1176, C1007K;R1008Q;Q1011D). The method in brief: as §1
A further assay has as its target PUM1 PUF domain R7-TSS (Homo sapiens, UniProt Q14671 828-1176, S1079T;N1080S;E1083S). The method in brief:
as §1

The target of a further assay is PUM1 PUF domain R2-PWE (Homo sapiens, UniProt Q14671 828-1176, N899P;Y900W;Q903E). The method in brief: as §1

On to “GGCUAGAACUAGUGGAUCCCCCGGCGCCCGGCGGCUCGAGCCCGGGUAAGUGUGAAUAGUCUGCAUGCCGCCGGGCGCCAUGCCUGCAGGUCGACUCUAGAAAACAUG”, for which the binding signal with PUM1 PUF domain R5-GRI is 3.52 log2 enrichment (interaction score).

Regarding “GGCUAGAACUAGUGGAUCCCCCGGCGCCCGGCGGCUCGAGCCCGGGUAAGUGUUAAUAGUCUGCAUGCCGCCGGGCGCCAUGCCUGCAGGUCGACUCUAGAAAACAUG”, the binding signal with PUM1 PUF domain R5-GRI is 3.43 log2 enrichment (interaction score).

On to “GGCUAGAACUAGUGGAUCCCCCGGCGCCCGGCGGCUCGAGCCCGGGUAAGUGUAAAUUGUCUGCAUGCCGCCGGGCGCCAUGCCUGCAGGUCGACUCUAGAAAACAUG”, for which the binding signal is 1.48 log2 enrichment (interaction score) with PUM1 PUF domain R1-SPR, 4.35 log2 enrichment (interaction score) with PUM1 PUF domain R1-RVT, 3.86 log2 enrichment (interaction score) with PUM1 PUF domain R1-KNS and 3.96 log2 enrichment (interaction score) with PUM1 PUF domain R1-GRK.

Take “GGCUAGAACUAGUGGAUCCCCCGGCGCCCGGCGGCUCGAGCCCGGGUAAGUGUACAUAGUCUGCAUGCCGCCGGGCGCCAUGCCUGCAGGUCGACUCUAGAAAACAUG”: the binding signal in the assay with PUM1 PUF domain R4-GNC was 3.28 log2 enrichment (interaction score).

Turning to “GGCUAGAACUAGUGGAUCCCCCGGCGCCCGGCGGCUCGAGCCCGGGUAAGUGUAAAUAGUCUGCAUGCCGCCGGGCGCCAUGCCUGCAGGUCGACUCUAGAAAACAUG”, the binding signal is 2.69 log2 enrichment (interaction score) in the assay with PUM1 PUF domain R8-PWH; 1.09 log2 enrichment (interaction score) with PUM1 PUF domain R4-GNC; 1.41 log2 enrichment (interaction score) with PUM1 PUF domain R3-LFG; 3.94 log2 enrichment (interaction score) in the assay with PUM1 PUF domain R2-NWW; 2.78 log2 enrichment (interaction score) in the assay with PUM1 PUF domain R3-CRR; 4.01 log2 enrichment (interaction score) with PUM1 PUF domain R5-ERK. Further, the values for the binding signal with PUM1 PUF domain R3-GPF, in the assay with PUM1 PUF domain R6-QRQ and with PUM1 PUF domain R5-GRI were 5.65 log2 enrichment (interaction score), 2.52 log2 enrichment (interaction score) and 3.04 log2 enrichment (interaction score), respectively.

For “GGCUAGAACUAGUGGAUCCCCCGGCGCCCGGCGGCUCGAGCCCGGGUAAGUGUAAAUGGUCUGCAUGCCGCCGGGCGCCAUGCCUGCAGGUCGACUCUAGAAAACAUG”, in the assay with PUM1 PUF domain R1-RVT, the binding signal is 3.15 log2 enrichment (interaction score).

As for “GGCUAGAACUAGUGGAUCCCCCGGCGCCCGGCGGCUCGAGCCCGGGUAAGUGUAAGUAGUCUGCAUGCCGCCGGGCGCCAUGCCUGCAGGUCGACUCUAGAAAACAUG”, the binding signal is 4.75 log2 enrichment (interaction score) with PUM1 PUF domain R3-LFG, 1.17 log2 enrichment (interaction score) in the assay with PUM1 PUF domain R3-CRR and 6.02 log2 enrichment (interaction score) in the assay with PUM1 PUF domain R3-LHG.

For the sequence “GGCUAGAACUAGUGGAUCCCCCGGCGCCCGGCGGCUCGAGCCCGGGUAAGUGUAUAUAGUCUGCAUGCCGCCGGGCGCCAUGCCUGCAGGUCGACUCUAGAAAACAUG”, in the assay with PUM1 PUF domain R4-GNC, the binding signal was 3.99 log2 enrichment (interaction score).

For the sequence “GGCUAGAACUAGUGGAUCCCCCGGCGCCCGGCGGCUCGAGCCCGGGUAAGUCUAAAUAGUCUGCAUGCCGCCGGGCGCCAUGCCUGCAGGUCGACUCUAGAAAACAUG”, the binding signal with PUM1 PUF domain R7-EHG is 5.15 log2 enrichment (interaction score).

For “GGCUAGAACUAGUGGAUCCCCCGGCGCCCGGCGGCUCGAGCCCGGGUAAGUGUCAAUAGUCUGCAUGCCGCCGGGCGCCAUGCCUGCAGGUCGACUCUAGAAAACAUG”, the binding signal in the assay with PUM1 PUF domain R5-DKQ was 5.31 log2 enrichment (interaction score); with PUM1 PUF domain R5-FRC, 3.83 log2 enrichment (interaction score); with PUM1 PUF domain R5-KQD, 2.75 log2 enrichment (interaction score); in the assay with PUM1 PUF domain R5-GRI, 1.2 log2 enrichment (interaction score).

Take “GGCUAGAACUAGUGGAUCCCCCGGCGCCCGGCGGCUCGAGCCCGGGUAAGUGUAAAUCGUCUGCAUGCCGCCGGGCGCCAUGCCUGCAGGUCGACUCUAGAAAACAUG”: the binding signal in the assay with PUM1 PUF domain R1-SPR was 2.62 log2 enrichment (interaction score); in the assay with PUM1 PUF domain R1-RVT it was 5.15 log2 enrichment (interaction score); with PUM1 PUF domain R1-GRK it was 5.64 log2 enrichment (interaction score).

As to “GGCUAGAACUAGUGGAUCCCCCGGCGCCCGGCGGCUCGAGCCCGGGUAAGUUUAAAUAGUCUGCAUGCCGCCGGGCGCCAUGCCUGCAGGUCGACUCUAGAAAACAUG”, the binding signal with PUM1 PUF domain R7-TSS is 2.55 log2 enrichment (interaction score).

For “GGCUAGAACUAGUGGAUCCCCCGGCGCCCGGCGGCUCGAGCCCGGGUAAGUGUAAAGAGUCUGCAUGCCGCCGGGCGCCAUGCCUGCAGGUCGACUCUAGAAAACAUG”, the binding signal in the assay with PUM1 PUF domain R2-PWE is 4.9 log2 enrichment (interaction score).

On to “GGCUAGAACUAGUGGAUCCCCCGGCGCCCGGCGGCUCGAGCCCGGGUAAGUGUAAAAAGUCUGCAUGCCGCCGGGCGCCAUGCCUGCAGGUCGACUCUAGAAAACAUG”, for which the binding signal with PUM1 PUF domain R2-PWE is 2.14 log2 enrichment (interaction score).

As for “GGCUAGAACUAGUGGAUCCCCCGGCGCCCGGCGGCUCGAGCCCGGGUAAGUGUAAUUAGUCUGCAUGCCGCCGGGCGCCAUGCCUGCAGGUCGACUCUAGAAAACAUG”, the binding signal in the assay with PUM1 PUF domain R3-LFG is 1.87 log2 enrichment (interaction score); with PUM1 PUF domain R3-CRR it was 2.3 log2 enrichment (interaction score); in the assay with PUM1 PUF domain R3-LHG, 4.7 log2 enrichment (interaction score).
